The record followed here is PubChem BioAssay (NCATS).

Test [1] in a line: Quantitative High-Throughput drug screen in 47 multiple myeloma cell lines against the NCATS MIPE library collection: MM1S_ATCC cell viability assay (AID 1918980). Also: nearly all actives have a fitted effect of over 45% in size. The method, boiled down: (§1)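 qHTS format: cells plated (500/well), pin-dosed with MIPE 4.0 compounds, kept 48 h at 37 °C. Readout was CellTiter-Glo luminescence, median RLU.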
Test [2] in a line: Quantitative High-Throughput drug screen in 47 multiple myeloma cell lines against the NCATS MIPE library collection: LP1_DSMZ cell viability assay (AID 1918982). Also: nearly all actives have a fitted effect of over 35% in size. The essentials: as §1
A short description of test [3]: Quantitative High-Throughput drug screen in 47 multiple myeloma cell lines against the NCATS MIPE library collection: L363_DSMZ cell viability assay (AID 1918984). Also: nearly all actives have a fitted effect of over 40% in size. The essentials: as §1
Test [4] is described as follows: Quantitative High-Throughput drug screen in 47 multiple myeloma cell lines against the NCATS MIPE library collection: KMS34_JCRB cell viability assay (AID 1918985). Also: nearly all actives have a fitted effect of over 40% in size. The method, boiled down:
as §1

A short description of test [5]: Quantitative High-Throughput drug screen in 47 multiple myeloma cell lines against the NCATS MIPE library collection: SKMM1_PLB cell viability assay (AID 1919863). Also: nearly all actives have a fitted effect of over 35% in size. Particulars: SKMM1 myeloma viability, CellTiter-Glo ATP, 48 h; viability: stronger effect = lower value. The essentials: as §1
Test [6] in a line: Quantitative High-Throughput drug screen in 47 multiple myeloma cell lines against the NCATS MIPE library collection: KMS28PE_JCRB cell viability assay (AID 1918983). Also: nearly all actives have a fitted effect of over 35% in size. The method, boiled down: as §1
The nature of test [7]: Quantitative High-Throughput drug screen in 47 multiple myeloma cell lines against the NCATS MIPE library collection: OCIMY7_PLB cell viability assay (AID 1918987). Also: nearly all actives have a fitted effect of over 65% in size. The settings on record: OCI-MY7 myeloma viability, CellTiter-Glo ATP, 48 h; viability (% of DMSO): at 45.8 µM (top of the series). The method, boiled down: as §1
(In general: ATP-based viability assays read luminescence as a measure of living cells.)

Test [8] in a line: Quantitative High-Throughput drug screen in 47 multiple myeloma cell lines against the NCATS MIPE library collection: OCIMY5_PLB cell viability assay (AID 1918988). Also: nearly all actives have a fitted effect of over 65% in size. The essentials:
as §1

Test [9] can be described thus: Quantitative High-Throughput drug screen in 47 multiple myeloma cell lines against the NCATS MIPE library collection: OPM1_PLB cell viability assay (AID 1918989). Also: nearly all actives have a fitted effect of over 40% in size. The method, boiled down:
as §1

The nature of test [10]: Quantitative High-Throughput drug screen in 47 multiple myeloma cell lines against the NCATS MIPE library collection: MM1R_ATCC cell viability assay (AID 1918981). Also: nearly all actives have a fitted effect of over 35% in size. The method, boiled down:
as §1

Results filed as inconclusive are left out. A number with no mark means an inactive call. Activity calls are given as the source filed them. Calls follow the shape of the dose curve; as a rule, active = well fitted cell-killing curve with a large enough effect; inconclusive = small, poorly fitted or top-dose-only effect, or effect the other way; inactive = no such curve, though single readings can be large or run the other way.

Broadly, the viability is a read-out of living cells in per cent, often relative to untreated cells.
Potency is read from the fitted curve at half-maximal effect.

For the molecule `CC(=O)O[C@H]1C[C@@H]2CC[C@H]3[C@H]4C[C@H]([N+]5(C)CCCCC5)[C@@H](OC(C)=O)[C@@]4(C)CC[C@@H]3[C@@]2(C)C[C@H]1[N+]1(C)CCCCC1`, the Potency in test [1] was 2.09 µM (active). Also, the Potency result in [2], in [3] and in test [4] was “inactive” throughout. Further, the viability in test [5] was 128%.
With `N#CC(=Cc1ccc(O)c(O)c1)C(=O)NCc1ccccc1`, the Potency in test [1] is 26.4 µM (active); in test [3] it was 3.32 µM (active); in test [7], 5.9 µM (active); in test [8] it was 20.9 µM (active); in test [9], 9.35 µM (active). The Potency entry in test [6] is “inactive”.
As to `Cc1ccc(O)c(C(CCN(C(C)C)C(C)C)c2ccccc2)c1` (stereo not given), the Potency entry in test [1], in [3], in [7], in [8] and in [9] was “inactive” each time.
For `COc1cc(C)c(C=CC(C)=CC=CC(C)=CC(=O)O)c(C)c1C`, the Potency entry in [1], in test [2], in [3] and in [4] was “inactive” each time. Also, the viability in test [5] was 132%.
On to `CC[C@H]1OC(=O)[C@H](C)[C@@H](O[C@H]2C[C@@](C)(OC)[C@@H](O)[C@H](C)O2)[C@H](C)[C@@H](O[C@@H]2O[C@@H](C)C[C@H](N(C)C)[C@@H]2O)[C@](C)(O)C[C@@H](C)C(=O)[C@H](C)[C@@H](O)[C@]1(C)O`, for which the Potency result in test [1], in [2], in [3], in test [8] and in [9] was “inactive” in each case.
Regarding `FC(F)(F)c1ccc(Nc2nc3ccc(Oc4ccnc(-c5ncc(C(F)(F)F)[nH]5)c4)cc3[nH]2)cc1`, the Potency was 20.9 µM (active) in test [1], 18.7 µM (active) in test [3], 16.6 µM (active) in [8] and 20.9 µM (active) in test [9].
In the case of `Nc1nc(=O)n([C@H]2C[C@H](O)[C@@H](CO)O2)cc1F`, the Potency is 0.0074 µM (active) in test [1], 0.0026 µM (active) in test [4] and 0.526 µM (active) in test [7]. Further, the Potency entry in [2] and in test [8] was “inactive” in each case. Moreover, the viability in [5] is 129%.
For `CC(C)c1cc(C(C)C)c(CC(=O)NS(=O)(=O)Oc2c(C(C)C)cccc2C(C)C)c(C(C)C)c1`, in test [1], the Potency result was “inactive”. The Potency in test [2] is 20.9 µM (active); in test [6], 23.5 µM (active); in [4], 18.7 µM (active); in [8] it was 33.2 µM (active); in test [9], 9.35 µM (active); in test [5] it was 26.4 µM (active).
For `O=[N+]([O-])c1cn2c(n1)OC[C@@H](OCc1ccc(OC(F)(F)F)cc1)C2`, the Potency in [1] was 2.64 µM (active). Besides, the Potency entry in test [2], in test [4], in [8] and in test [9] was “inactive” each time.
On to `COc1cc2ncnc(Nc3cccc(Br)c3)c2cc1OC`, for which the Potency was 0.0148 µM (active) in [1], 2.96 µM (active) in test [6], 0.0372 µM (active) in test [7] and 7.43 µM (active) in test [9].
Take `NS(=O)(=O)OC[C@@H]1C[C@@H](n2ccc3c(N[C@H]4CCc5ccccc54)ncnc32)C[C@H]1O`: the Potency was 2.64 µM (active) in test [1]; 0.662 µM (active) in [2]; 0.935 µM (active) in [6]; 0.743 µM (active) in test [7]; 16.6 µM (active) in test [8]; 16.6 µM (active) in test [9]. The Potency in [5] is 1.05 µM (active).
`CN(C)CC[C@H](c1ccc(Cl)cc1)c1ccccn1`: in [1], the Potency is 16.6 µM (active). The Potency entry in test [2] and in test [4] was “inactive” each time.
For `c1coc(CNc2ncnc3nc[nH]c23)c1`, the Potency result in test [10], in [2] and in [6] was “inactive” throughout. The Potency in test [3] is 11.8 µM (active).
`CCCc1nc(C(C)(C)O)c(C(=O)O)n1Cc1ccc(-c2ccccc2-c2nn[nH]n2)cc1`: the Potency result in test [10], in test [2], in test [6], in test [3] and in [4] was “inactive” in each case. Further, the viability in [5] is 131%.
For `CC(C)(C)[N+]([O-])=Cc1ccc(S(=O)(=O)O)cc1S(=O)(=O)O`, the Potency entry in test [10], in test [2], in test [6], in test [3], in test [8] and in test [9] was “inactive” throughout. For the same molecule, the viability in test [5] is 115%.
As to `CC1=C(C(=O)Nc2cc3cn[nH]c3cc2F)C(c2ccc(Cl)cc2F)N=C(c2ccnc(Cl)c2)N1` (stereo not given), the Potency in test [10] is 18.7 µM (active); in [6], 20.9 µM (active); in [3], 18.7 µM (active); in [7], 5.9 µM (active); in test [8], 16.6 µM (active); in test [9], 18.7 µM (active). For the same molecule, the Potency entry in test [2] was “inactive”.
As for `OC[C@@H](O)[C@@H](O)[C@H](O)[C@@H](O)CO`, the Potency entry in test [10] and in test [2] was “inactive” each time. Besides, in test [5], the viability was 122%.
Take `Cc1ccccc1C(=O)Nc1ccc(C(=O)N2CCCC(O)c3cc(Cl)ccc32)c(C)c1` (stereo not given): the Potency entry in test [10], in test [6], in [4] and in test [9] was “inactive” in each case. For the same molecule, in test [2], the Potency was 18.7 µM (active). Besides, in test [5], the viability is 139%.
